Test results reported in PubChem BioAssay (NCI).
Compounds without any hit were thinned out: in the full panel of roughly 83,000, 20% have a hit.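 A percent growth of 40 corresponds to 60% growth inhibition; 0 means no net growth; -100 means all cells died. Active threshold: below 10.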 Active and inactive are the calls of the source.

Columns and labels:
Experiment in all cases: NCI-60 one-dose screen, 48 h (100 = growth as untreated, 0 = no growth, -100 = all killed)
Conditions in all cases: 10 µM unless noted
EKVX NSCLC = tested on: EKVX NSCLC
SN12C renal = tested on: SN12C renal
UO-31 renal = tested on: UO-31 renal
TK-10 renal = tested on: TK-10 renal
ACHN renal = tested on: ACHN renal
CAKI-1 renal = tested on: CAKI-1 renal
A498 renal = tested on: A498 renal
CCRF-CEM leukemia = tested on: CCRF-CEM leukemia
MOLT-4 leukemia = tested on: MOLT-4 leukemia
SR leukemia = tested on: SR leukemia

Measured: growth

Cn1nc(C(C)(C)C)cc1NC(=O)Cc1ccc(/C=C2\C(=O)Nc3ccccc32)cc1
active: MOLT-4 leukemia 6.12%
inactive: EKVX NSCLC 49.1% | SN12C renal 62% | UO-31 renal 52.5% | TK-10 renal 91.2% | ACHN renal 37.4% | CAKI-1 renal 45.5% | A498 renal 62.9% | CCRF-CEM leukemia 35.8% | SR leukemia 34.9%

COc1ccc(CCN2C(=O)CCSC2=S)cc1OC
inactive: EKVX NSCLC 97.4% | SN12C renal 92.3% | UO-31 renal 79.2% | TK-10 renal 61.4% | ACHN renal 102% | CAKI-1 renal 95.2% | A498 renal 99.3% | CCRF-CEM leukemia 73.6% | MOLT-4 leukemia 100% | SR leukemia 33.2%

COc1cc(/C=C/C(=O)c2ccc(Cl)cc2)cc(CN2CCCCC2)c1O
inactive: EKVX NSCLC 89.5% | SN12C renal 93.1% | UO-31 renal 58.5% | TK-10 renal 115% | ACHN renal 87.1% | CAKI-1 renal 85.2% | A498 renal 82.6% | CCRF-CEM leukemia 58.8% | MOLT-4 leukemia 64.3% | SR leukemia 34%

O=C1C(Cl)=C(NCc2ccco2)C(=O)c2ccccc21
inactive: EKVX NSCLC 110% | SN12C renal 90.1% | UO-31 renal 97.3% | TK-10 renal 110% | ACHN renal 93.8% | CAKI-1 renal 93.9% | A498 renal 89.8% | CCRF-CEM leukemia 24.4% | MOLT-4 leukemia 91.1% | SR leukemia 63.9%

COc1ccc(/C=C2/SC(=O)N(CC(=O)N3CCN(c4cc5c(cc4F)c(=O)c(C(=O)O)cn5C4CC4)CC3)C2=O)cc1
inactive: EKVX NSCLC 114% | SN12C renal 96.5% | UO-31 renal 81.8% | TK-10 renal 117% | ACHN renal 102% | CAKI-1 renal 92.4% | A498 renal 113% | CCRF-CEM leukemia 107% | MOLT-4 leukemia 108% | SR leukemia 94.4%

NCCCNc1nc2ccccc2c2c(=O)c3cc(F)ccc3sc12
active: TK-10 renal -46.6% | ACHN renal -66.7% | CCRF-CEM leukemia 0.338% | MOLT-4 leukemia -35% | SR leukemia 9.08%
inactive: EKVX NSCLC 35.6% | SN12C renal 41.7% | UO-31 renal 23% | CAKI-1 renal 33.8% | A498 renal 20.5%

COc1ccc(Br)c(/C=C2\SC(=Nc3ccc(O)cc3)NC2=O)c1
inactive: EKVX NSCLC 88.7% | SN12C renal 89.7% | UO-31 renal 49.8% | TK-10 renal 96.4% | ACHN renal 89.7% | CAKI-1 renal 75.8% | A498 renal 97.6% | CCRF-CEM leukemia 75% | MOLT-4 leukemia 85.2% | SR leukemia 110%

COC(=O)/C(CCC=C(C)C)=C1\[C@@H](OC(C)=O)C[C@@]2(C)[C@H]1CC(=O)N[C@H]1[C@@]3(C)CCNC(=O)[C@@H](C)[C@@H]3CC[C@@]12C
inactive: EKVX NSCLC 98% | SN12C renal 98.9% | UO-31 renal 81.9% | TK-10 renal 99.5% | ACHN renal 101% | CAKI-1 renal 95.5% | A498 renal 109% | CCRF-CEM leukemia 104% | MOLT-4 leukemia 99.5% | SR leukemia 103%

Cc1cc2c(c(C)c1Cl)C(=O)/C(=C/c1ccco1)O2
inactive: EKVX NSCLC 83.4% | SN12C renal 96% | UO-31 renal 78.3% | TK-10 renal 93.9% | ACHN renal 92.2% | CAKI-1 renal 93.7% | A498 renal 104% | CCRF-CEM leukemia 95.6% | MOLT-4 leukemia 97.3% | SR leukemia 69.7%

COc1cc2nc(NC3CCC3)nc(NC3CCN(C(C)C)CC3)c2cc1OC
active: SR leukemia 2.34%
inactive: EKVX NSCLC 83.5% | SN12C renal 92.2% | UO-31 renal 80.6% | TK-10 renal 46.8% | ACHN renal 57.2% | CAKI-1 renal 92.2% | A498 renal 75.9% | CCRF-CEM leukemia 46.5% | MOLT-4 leukemia 45.5%

COc1cc(C2C(C#N)=C(N)OC3=C2C(=O)c2ccccc2C3=O)cc(OC)c1OC (centres undefined)
inactive: EKVX NSCLC 52.4% | SN12C renal 39.2% | UO-31 renal 41.2% | TK-10 renal 63.9% | ACHN renal 37.3% | CAKI-1 renal 40.9% | CCRF-CEM leukemia 55.6% | SR leukemia 31.6%
active: A498 renal -0.0439%

COc1ccc(/C=C/C(=O)c2ccc(Nc3nc(NCCO)nc(Nc4ccc(Cl)cc4)n3)cc2)cc1
inactive: EKVX NSCLC 66.6% | SN12C renal 86.6% | UO-31 renal 70.8% | TK-10 renal 96.2% | ACHN renal 67.7% | CAKI-1 renal 81.4% | A498 renal 69.2% | CCRF-CEM leukemia 48.8% | MOLT-4 leukemia 46.3% | SR leukemia 38.4%

O=C(/C=C/c1ccc(F)cc1)c1ccc(Nc2nc(NCCO)nc(Nc3ccc(Cl)cc3)n2)cc1
inactive: EKVX NSCLC 67.7% | SN12C renal 94% | UO-31 renal 70.7% | TK-10 renal 93.4% | ACHN renal 70.8% | CAKI-1 renal 73.6% | A498 renal 70.4% | CCRF-CEM leukemia 60.5% | MOLT-4 leukemia 57.9% | SR leukemia 25.8%

CC(=S)NC(=O)C(=O)/C=C1/NC(=O)C(=O)S1
inactive: EKVX NSCLC 100% | SN12C renal 99.1% | UO-31 renal 79.5% | TK-10 renal 110% | ACHN renal 99.1% | CAKI-1 renal 93.8% | A498 renal 103% | CCRF-CEM leukemia 107% | MOLT-4 leukemia 112% | SR leukemia 107%

COc1cccc2c(=O)c3c(sc12)c(NCCCNCCO)nc1ccccc13
active: MOLT-4 leukemia 1.38% | SR leukemia 0.0565%
inactive: EKVX NSCLC 53.9% | SN12C renal 56.5% | UO-31 renal 27.4% | TK-10 renal 58.6% | ACHN renal 33.6% | CAKI-1 renal 48.1% | A498 renal 14.5% | CCRF-CEM leukemia 29.2%

COc1cccc2cc(N(C)c3nc(C)nc4ccsc34)ccc12
active: A498 renal -9.74% | CCRF-CEM leukemia 4.65% | MOLT-4 leukemia 3.39% | SR leukemia 2.36%
inactive: EKVX NSCLC 60.2% | SN12C renal 25.7% | UO-31 renal 30.5% | TK-10 renal 41.8% | ACHN renal 18.9% | CAKI-1 renal 21.5%

Clc1ccc(Nc2scc3[n+]2CCC3)cc1
inactive: EKVX NSCLC 60.3% | SN12C renal 98.2% | UO-31 renal 81.3% | TK-10 renal 111% | ACHN renal 104% | CAKI-1 renal 84.8% | A498 renal 82.5% | CCRF-CEM leukemia 95.8% | MOLT-4 leukemia 94.6% | SR leukemia 113%

O=C(Cn1cc(COc2ncnc3c2cnn3-c2ccccc2)nn1)Nc1cccc2ccccc12
inactive: EKVX NSCLC 85.5% | SN12C renal 96.8% | UO-31 renal 99.8% | TK-10 renal 108% | ACHN renal 91% | CAKI-1 renal 90.6% | A498 renal 88.8% | CCRF-CEM leukemia 96.6% | MOLT-4 leukemia 94.8% | SR leukemia 101%

O=c1c2cccc(F)c2sc2c(N3CCNCC3)nc3ccccc3c12
inactive: EKVX NSCLC 48.2% | SN12C renal 46.5% | UO-31 renal 23% | TK-10 renal 53% | ACHN renal 16% | CAKI-1 renal 39.4% | A498 renal 48.5% | CCRF-CEM leukemia 13.2%
active: MOLT-4 leukemia -18.8% | SR leukemia 3.21%

O=C(c1nc2ccccc2[nH]1)C1C(c2cccc([N+](=O)[O-])c2)C2CC3CCCCC3N2[C@@]12C(=O)Nc1cc(Cl)ccc12 (some centres undefined)
active: UO-31 renal -19.5% | A498 renal -1.86% | MOLT-4 leukemia 8.76% | SR leukemia 6.09%
inactive: EKVX NSCLC 31.3% | SN12C renal 33.2% | TK-10 renal 46.9% | ACHN renal 21.2% | CAKI-1 renal 12.2% | CCRF-CEM leukemia 25.5%

Clc1ccc(COc2ccc(Nc3ncnc4onc(-c5ccccc5)c34)cc2)cc1
inactive: EKVX NSCLC 95.6% | SN12C renal 87.8% | UO-31 renal 90.5% | TK-10 renal 91.4% | ACHN renal 41.7% | CAKI-1 renal 84.6% | A498 renal 69.2% | CCRF-CEM leukemia 73.2% | MOLT-4 leukemia 85.9% | SR leukemia 43.8%

O=C(NCc1ccco1)C1CN(c2ccc(Cl)cc2)N(c2ccc(Cl)cc2)C1=O (centres undefined)
inactive: EKVX NSCLC 65.5% | SN12C renal 62.9% | UO-31 renal 42.7% | TK-10 renal 84.2% | ACHN renal 63.5% | CAKI-1 renal 41.1% | A498 renal 38.2% | CCRF-CEM leukemia 32.3% | MOLT-4 leukemia 28.3% | SR leukemia 36.7%

O=c1c(-c2nc3ccccc3[nH]2)cc2ccccc2n1Cc1cn(Cc2ccc(F)cc2)nn1
active: UO-31 renal -18.9% | A498 renal -14.5%
inactive: EKVX NSCLC 31.4% | SN12C renal 14.2% | TK-10 renal 21.7% | ACHN renal 15% | CAKI-1 renal 32.9% | CCRF-CEM leukemia 23.4% | MOLT-4 leukemia 19.9% | SR leukemia 30.2%

O=c1oc2ccc(I)cc2c(=O)n1-c1ccc(I)cc1F
inactive: TK-10 renal 11.3%
active: EKVX NSCLC 9.77% | SN12C renal 4.52% | UO-31 renal 8.63% | ACHN renal 4.07% | CAKI-1 renal -20.2% | A498 renal -73.3% | MOLT-4 leukemia -35.6%

COc1ccc(N(C)c2nc(N)nc3sc4c(c23)CCCC4)cc1
inactive: EKVX NSCLC 61% | SN12C renal 24.2% | UO-31 renal 38.5% | TK-10 renal 45.1% | ACHN renal 26.7% | CAKI-1 renal 25.6% | MOLT-4 leukemia 11.6%
active: A498 renal 0.565% | SR leukemia 6.49%

OCCNc1nc(Nc2ccc(C3=NN(c4cc(Cl)cc(Cl)c4)C(c4ccc(C(F)(F)F)cc4)C3)cc2)nc(N2CCOCC2)n1 (centres undefined)
inactive: EKVX NSCLC 71.4% | SN12C renal 74.8% | UO-31 renal 72% | TK-10 renal 114% | ACHN renal 56.8% | CAKI-1 renal 71.3% | A498 renal 82.4% | CCRF-CEM leukemia 51% | SR leukemia 70.5%

O=C(/C=C/c1ccccc1)c1ccc(Nc2nc(NCCO)nc(Nc3ccc(Cl)cc3)n2)cc1
inactive: EKVX NSCLC 74.2% | SN12C renal 94.1% | UO-31 renal 66.7% | TK-10 renal 98.5% | ACHN renal 74.1% | CAKI-1 renal 79.2% | A498 renal 88.9% | MOLT-4 leukemia 74.3% | SR leukemia 23.1%
